HDAC3 inhib = human HDAC3 inhibition | inhibition, % at 8.3 µM | 320,000 tested, 0.15% active | recombinant HDAC3, fluorogenic peptide/trypsin coupled, fluorescence; in the data active = inhibition above about 26%, passing the limit was not always enough; inconclusive = no clear call, values can overlap the other calls
Rtt109 HAT inh = blocks Candida albicans Rtt109/Vps75 acetyltransferase activity; Q5AAJ8; purified Rtt109/Vps75, ThioGlo CoA-SH fluorescence, 4 h; inhibition, % at 34.9 µM; 330,000 tested, 0.16% active; AID 540336;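 active = inhibition of at least 50% in every replicate; inconclusive = best replicate reaches 50% inhibition but some replicates fall short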
Efflux pump mplx = antifungal efflux pump inhibition, Nile Red retention | 330,000 tested, 0.44% active | S. cerevisiae Candida pump triplex | inhibition, % at 10 µM | AID 485275;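 active = plate passing quality check with inhibition over a set limit, or well fluorescence over plate mean plus 4 SD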;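 also: Nile Red retained in pooled yeast measured as flow cytometry median fluorescence; higher means more Nile Red kept so more efflux inhibition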
Rce1 inh = yeast Ras-converting enzyme inhibition; Q03530; yeast membranes, quenched prenylated peptide cleavage fluorescence; calls only; 290,000 tested, 0.27% active;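 active = fall in fluorescence gain of 50% or more versus controls, with final raw signal at or below 3038400; inconclusive = same 50% fall but final raw signal above 3038400; inactive = fall in fluorescence gain under 50%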
Target sequence (Q03530 whole entry, looked up): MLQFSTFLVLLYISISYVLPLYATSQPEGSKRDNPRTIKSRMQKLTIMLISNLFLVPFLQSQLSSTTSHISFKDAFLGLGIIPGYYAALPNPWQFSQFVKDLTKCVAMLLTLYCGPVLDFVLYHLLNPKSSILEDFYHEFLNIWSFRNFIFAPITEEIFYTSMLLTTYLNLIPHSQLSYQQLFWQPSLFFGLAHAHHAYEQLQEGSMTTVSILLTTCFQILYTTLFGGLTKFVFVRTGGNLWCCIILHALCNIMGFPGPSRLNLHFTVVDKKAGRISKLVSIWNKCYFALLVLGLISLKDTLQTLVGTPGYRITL
GRK2 aptamer HTS = human GRK2 inhibition via aptamer displacement. P25098. bead flow cytometry, FAM-aptamer displacement from GRK2. inhibition of aptamer binding, % at 10 µM. 330,000 tested, 0.59% active;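 active = inhibition of aptamer binding above 40%, roughly 3 SD of noise, on plates passing a quality check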;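 also: median bead fluorescence of bound FAM aptamer so fluorescent compounds give negative values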
ALR H2O2 inh = blocks human ALR sulfhydryl oxidase activity; P55789; purified ALR, DTT oxidation, H2O2 HRP-luminol luminescence; inhibition, % (test concentration not listed); 290,000 tested, 3.8% active; AID 485317;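 active = mean replicate inhibition above about 79%, with every replicate also reaching it, limit read from the data; inconclusive = only one of the two criteria met; inactive = mean below limit and not every replicate reaching it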
Target sequence (P55789 whole entry, looked up): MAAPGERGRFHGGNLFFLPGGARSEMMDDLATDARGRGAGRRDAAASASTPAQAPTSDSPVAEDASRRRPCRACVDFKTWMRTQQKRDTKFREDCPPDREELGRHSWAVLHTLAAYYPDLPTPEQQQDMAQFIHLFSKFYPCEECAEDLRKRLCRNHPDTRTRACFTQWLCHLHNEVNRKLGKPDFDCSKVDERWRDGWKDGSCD
GRK2 CP1 = human GRK2 inhibition confirmation, cherry pick 1. shares compounds with GRK2 aptamer HTS. bead-bound GRK2, FAM-aptamer displacement, flow cytometry. aptamer displacement, % at 10 µM. 2,000 tested, 4% active;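 active = aptamer displacement above 40%, near three times the noise of non-fluorescent compounds, on plates passing quality checks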;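 also: negative values mostly reflect intrinsic compound fluorescence rather than true enhancement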
Aptamer quench SP = aptamer fluorescence quenching in GRK2 counter-screen; shares compounds with GRK2 aptamer HTS; Carboxyfluorescein RNA aptamer on beads, flow cytometry quenching; active compounds read low; fluorescence response (% of DMSO), % at 10 µM; 2,000 tested, under 10 active;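 active = compounds that quench the bead-bound fluorescent RNA probe, cutting fluorescence to under half of the solvent control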;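 also: counterscreen run without GRK2 so only probe quenching by compound is measured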
GRK2 confirm 2 = human GRK2 inhibition confirmation, cherry pick 2; shares compounds with GRK2 aptamer HTS; bead-bound GRK2, FAM-aptamer displacement, flow cytometry; inhibition of aptamer binding, % at 10 µM; 360 tested, under 10 active;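 active = inhibition of aptamer binding above 40%, about triple the noise seen with nonglowing compounds, on plates passing quality control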;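 also: negative values mostly come from compounds that fluoresce themselves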
FAM quench SP = quenches fluorescent RNA aptamer, GRK2 hit artifact. AID 588494. fluorescence response vs DMSO, % at 10 µM. 360 tested, under 10 active. shares compounds with GRK2 aptamer HTS. carboxyfluorescein RNA aptamer beads, flow cytometry quenching; active compounds read low;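 active = response vs DMSO under 50%, meaning signal dropped by over half, treated as fluorescence quencher; inconclusive = no clear call, values can overlap the other calls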;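 also: labelled aptamer on streptavidin beads without GRK2 as a quench counter-screen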
A number is an active result; 0 = inactive; ? = inconclusive; - = not tested or not shown. Rows were chosen to be rich in hits. Some 4.5% of all compounds tested hit in one or more screens of this group.

SMILES | HDAC3 inhib | Rtt109 HAT inh | Efflux pump mplx | Rce1 inh | GRK2 aptamer HTS | ALR H2O2 inh | GRK2 CP1 | Aptamer quench SP | others
COc1ccccc1NC(=O)c1ccccc1Nc1ccccc1 | 0 | 0 | 0 | 0 | 0 | 0 | - | -
CC(CNC(=O)c1ccc2c(c1)OCO2)c1ccc([N+](=O)[O-])cc1 (centres undefined) | 0 | 0 | 0 | 0 | 67 | 0 | 0 | 0
COC(=O)[C@@]12OC[C@]34[C@H]([C@@H](O)[C@@H]1O)[C@@]1(C)C(=O)C(O[C@@H]5OC(CO)[C@@H](O)[C@@H](O)[C@@H]5O)=C[C@@H](C)[C@@H]1C[C@H]3OC(=O)[C@H](OC(=O)/C=C(\C)C(C)(C)OC(C)=O)[C@@H]24 (some centres undefined) | 0 | - | 0 | - | 0 | - | - | -
CC(C)(C)CC(=O)NC(=S)NCCc1ccccc1 | 0 | 0 | 0 | 0 | 80 | 0 | 0 | 0
O=C(c1cccc(S(=O)(=O)N2CCc3ccccc32)c1)N1CCN(c2ccccc2)CC1 | - | 0 | - | - | - | - | 0 | 0
O=C(CCCN1C(=O)/C(=C/c2cccs2)SC1=S)Nc1cccc(C(=O)O)c1 | 0 | 0 | 0 | 0 | 95.0 | 0 | 0 | 0
COc1ccc(NC(=O)C2=CC(c3ccc(C)cc3)=NS(=O)(=O)N2C)cc1 | 0 | 0 | 0 | 0 | 54.0 | 0 | 0 | 0
O=C(/C=C/c1ccccc1Cl)OCC(=O)N1CCCC1 | 0 | 0 | 0 | - | 0 | 0 | - | -
CN(CC(=O)Nc1ccccc1Cl)C(=O)Cn1cc(C(F)(F)F)ccc1=O | 0 | 0 | 0 | - | 65 | - | 0 | 0
Cc1cc(S(=O)(=O)NCCCN2CCOCC2)c(Cl)cc1Cl | 0 | 0 | 0 | 0 | 0 | 0 | - | -
c1ccc(C2Nc3ccccc3Oc3ccccc32)cc1 (centres undefined) | 0 | 0 | 0 | 0 | 52 | 0 | 0 | 0
Cc1cc(C)cc(NC(=S)/C(=C(\[O-])c2ccc(Cl)s2)[n+]2cccc(C)c2)c1 | 0 | 0 | 0 | 0 | 0 | 0 | - | -
CC(=O)N(CCc1ccccc1C)Cc1cc2ccc(C)cc2[nH]c1=O | 0 | 0 | 0 | 0 | 61 | 0 | 0 | 0
O=c1cc(-c2ccc(O)cc2)oc2cc(O)c([C@@H]3O[C@H](CO)[C@@H](O)[C@H](O)[C@H]3O)c(O)c12 | - | 0 | 0 | - | 0 | - | - | -
O=C(c1ccc2nc(-c3ccco3)c(-c3ccco3)nc2c1)N1CCN(c2ncccn2)CC1 | 0 | 0 | 0 | 0 | 45 | 0 | 0 | 0
Cc1nc(S/C(=C/c2ccc(OCc3ccc(C(=O)O)cc3)cc2)C(=O)O)n[nH]1 | 0 | 0 | 0 | 0 | 0 | 0 | - | -
O=C(Nc1ccc(F)c(Cl)c1)N1CCCCCC1 | 0 | 0 | 0 | 0 | 0 | 0 | - | -
CCOc1ccc(N)c(SSc2cc(OCC)ccc2N)c1 | 0 | 0 | 0 | 0 | 0 | 0 | - | -
CCCN(C(=O)CCl)C1=CCCCC1 | 0 | 0 | 0 | 0 | 0 | 0 | - | -
Cc1ccc(S(=O)(=O)Nc2ccc3c4c(cccc24)CC3)c(C)c1 | 0 | 0 | 0 | 0 | 0 | - | - | -
C=CCOC(=O)C1=C(C)NC(=S)C(C#N)(CC=C)C1c1ccccc1Cl (centres undefined) | 0 | - | 0 | 0 | 0 | 0 | - | -
O=S(=O)(Nc1nccs1)c1ccc(NCc2cc(Br)cc(Br)c2O)cc1 | 0 | 0 | 0 | 0 | 0 | 0 | - | -
O=C(COc1ccccc1/C=C1\SC(=S)NC1=O)Nc1ccc(F)cc1 | 0 | 0 | 0 | - | 0 | 0 | - | -
CC1(c2ccccc2)NC(=O)N(CC(=O)N2CCN(S(=O)(=O)c3cccc(C(F)(F)F)c3)CC2)C1=O (centres undefined) | - | 0 | - | - | - | - | - | -
CCN1C(=O)CC(N2CCN(c3ccc(OC)cc3)CC2)C1=O (centres undefined) | 0 | 0 | 0 | 0 | 0 | 0 | - | -
SMILES | HDAC3 inhib | Rtt109 HAT inh | Efflux pump mplx | Rce1 inh | GRK2 aptamer HTS | ALR H2O2 inh | GRK2 CP1 | Aptamer quench SP | others
Cc1nn(C)c(C)c1C(C)NC(=O)c1cc(COc2cncc(Cl)c2)on1 (centres undefined) | 0 | 0 | 0 | 0 | 83 | 0 | 0 | 0
Cc1nn(C)c(C)c1C(C)NC(=O)c1cc(COc2ccc(F)c(F)c2)on1 (centres undefined) | 0 | 0 | 0 | 0 | 0 | 0 | - | -
CCC(C)Oc1nc2ccccc2nc1NS(=O)(=O)c1ccccc1 (centres undefined) | 0 | 0 | 0 | 0 | 82 | 0 | 0 | 0
COC(=O)/C=C1\N/C(=N/c2nc(C)c3cc(OC)ccc3n2)NC1=O | 0 | 0 | 0 | - | 55.0 | 0 | 0 | 0
CC(C)CCNC(=O)CCCc1ccccc1 | 0 | 0 | 0 | 0 | 0 | 0 | - | -
COc1cc(N)c2ncsc2c1 | - | 0 | - | - | - | - | - | -
O=C1C=C(NCc2ccco2)CC(c2ccc(Cl)cc2)C1 (centres undefined) | 0 | 0 | 0 | 0 | 86.0 | 0 | 0 | 0
O=C(Cn1cc(C(=O)c2cccs2)c2ccccc21)NCc1ccc2c(c1)OCO2 | 0 | 0 | 0 | 0 | 69 | 0 | 0 | 0
COc1ccccc1CNC(=O)c1cccc(S(=O)(=O)N2CCN(c3ccc(F)cc3)CC2)c1 | 0 | 0 | 0 | - | 0 | 0 | 0 | 0
Cc1cc(NS(=O)(=O)c2ccc(NC(=O)Nc3ccc4c(c3)OCO4)cc2)no1 | 0 | 0 | 0 | 0 | 0 | - | - | -
O=C(c1ccc(Cl)cc1)n1c(NCc2ccccc2)n[nH]c1=S | 0 | 0 | 0 | 0 | 65.0 | - | 0 | 0
C/C(N=Nc1nc2ccccc2s1)=N\Nc1ccccc1O | - | 0 | 0 | 0 | 0 | - | - | -
CN(CCOc1ccccc1)CC(=O)Nc1ccc(Br)cc1F | 0 | 0 | 0 | 0 | 0 | 0 | - | -
CC(OC(=O)c1cccc(S(=O)(=O)N(C)C)c1)C(=O)NCC(=O)Nc1ccc(F)c(F)c1F (centres undefined) | - | 0 | - | - | - | - | - | -
Cc1cccc(N2CCN(C(=O)c3cc(S(=O)(=O)N4CCOCC4)cn3C)CC2C)c1 (centres undefined) | 0 | 0 | 0 | 0 | 0 | 0 | - | -
CC(=O)Oc1ccc(C(=O)Nc2cccc(C(=O)c3ccc(C)c(C)c3)c2)cc1 | 0 | 0 | 0 | 0 | 0 | 0 | - | -
COC(=O)c1ccc(CSc2ncnc3ccccc23)o1 | 0 | 0 | 0 | 0 | 0 | 0 | - | -
COc1ccc2c(c1)CCc1c(C(=O)NCCCn3ccnc3)noc1-2 | 0 | 0 | 0 | 0 | 51 | 0 | 0 | 0
